These results are taken from PubChem BioAssay AID686978 (National Center for Advancing Translational Sciences (NCATS), 2013).

Values joined by “and” are separate entries in the source; they are usually repeats but may differ in a detail not shown here. Equal entries are not always repeated. Out of some 420,000 compounds screened, about 64,000 (15%) were called active. Inconclusive results (about 27%) are left out. The call rests on the fitted dose curve; in most records, active means well fitted inhibition curve with a large enough effect; inconclusive means small, poorly fitted or top-dose-only effect; inactive means flat fitted curve, though single readings scatter. Not all results are given here. A call without a number means that no potency is given here.
Potency means the concentration at half of the fitted maximal effect.

The test can be described thus: qHTS for Inhibitors of human tyrosyl-DNA phosphodiesterase 1 (TDP1): qHTS in cells in absence of CPT. Further: nearly all actives have a fitted effect of over 55% in size. Particulars: DT40 Tdp1-/- hTDP1 cells, no CPT, ATP luminescence, 48 h; activity change, negative = growth inhibition: at 46.2 µM (top of the series). An excerpt:
Human tyrosyl-DNA phosphodiesterase 1 (TDP1) is a novel repair gene, and we propose to use it as a new target for anticancer drug development. TDP1 is not an essential protein, but under treatment with topoisomerase I poison (camptothecin: CPT), TDP1 works as a critical factor for cell survival. To directly identify novel TDP1 inhibitors active in a cellular environment, we have knocked-out the Tdp1 gene in chicken DT40 cells (Tdp1-/-) and generated a complemented counterpart cells that contains a stable transfection of the human TDP1 gene (Tdp1-/-;hTDP1 cells). For the primary screen, Tdp1-/-;hTDP1 cells will be exposed to small molecules in the presence or absence of CPT, and their growth kinetics will be evaluated after 48 hours by measuring ATP activity. […] The hit compounds will then be evaluated in the presence or absence of CPT using Tdp1-/- cells. […] In tertiary assays, biochemical gel-based assays will be used to assess whether the hit compounds specifically target TDP1.
To this end, we have screened this cell line against the MLSMR in two primary screens. In one screen we add CPT and in the other we screen in the absence of CPT; this AID represents the screen where CPT was absent.
NIH Chemical Genomics Center [NCGC]
NIH Molecular Libraries Probe Centers Network [MLPCN]
Assay Submitter (PI): Yves Pommier, NCI
DT40-hTDP1 cells without 20 nM Camptothecin (add 20 microL of DMSO in 1 L of cell culture medium) were dispensed at 400 cells/5microL/well in tissue culture treated 1536-well white wall/solid bottom assay plates (Greiner Bio-One North America, NC, U.S.A.) using a Multidrop Combi 8 channel dispenser (Thermo Fisher, Waltham, MA, USA). 23 nL compounds and controls were transferred using the pin tool (Kalypsys, San Diego, CA, USA) to the assay plates. The assay plates were then incubated at 37 masculineC for a minimum 48 hr. Three microL of Cell Titer Glo solution was added to the plates and incubated at RT in dark for 30 min. Luminescence was read using ViewLux (Perkin Elmer) with 1 sec exposure slow speed, high gain and 2x binning.
(In general: Quantitative high-throughput screening tests each substance at several concentrations.)
For the compound `O=C(Nc1ccccc1)c1ccc2nsnc2c1`, the Potency result is “inactive”. With `COc1ccc(NC(=O)CSc2nc3ccccc3c(=O)n2C)cc1`, the Potency was 10.3 µM (active). Take `CCOC(=O)c1c(C)oc2nc(C)nc(Nc3ccc(CC)cc3)c12`: the Potency result is “inactive”. Consider `O=C(CC(c1ccccc1)c1cc(Cl)ccc1O)NCCN1CCOCC1` (stereo not given), for which the Potency result was “inactive”. For `Cn1nc([N+](=O)[O-])nc1Sc1ccc(C(C)(C)C)cc1`, the Potency entry is “inactive”. In the case of `CCc1nnc(NC(=O)CCC(=O)NCc2ccccc2OC)s1`, the Potency result is “inactive”.

In the case of `COC(=O)c1c(NC(=O)C(=O)N2CCCCC2)sc2c1CC(C)(C)OC2`, the Potency result was “inactive”. `Cn1c(SCC(=O)NC2CCCCC2)nnc1-c1cc2ccccc2o1`: the Potency result is “inactive”.

As to `CCOc1cc(C(=O)OCC(=O)Nc2cccc(C)c2)ccc1OCC(=O)N1CCOCC1`, the Potency entry was “inactive”. As for `CC(=O)Nc1ccc(S(=O)(=O)N2CCC(NC(=O)c3ccccc3)CC2)cc1`, the Potency entry was “inactive”.

In the case of `CN(C)CC/C=C1\c2ccccc2CSc2ccccc21`, the Potency entry is “inactive”. As to `CCC(C)(C)C1CCC(=NNC(=O)c2ccc(Br)o2)CC1` (stereo not given), the Potency result was “inactive”. Turning to `O=C1N=C2SCCN2/C1=C\c1c(Cl)cccc1Cl`, the Potency result is “inactive”. As to `Cc1ncoc1C(=O)NCCC(c1ccccc1)c1ccccc1`, the Potency entry was “inactive”. Take `O=C(NCc1ccc2c(c1)OCO2)c1cc(F)c(F)cc1Cl`: the Potency entry is “inactive”.

For `O=C(O)C(NS(=O)(=O)c1cccc2nsnc12)c1ccccc1` (stereo not given), the Potency entry was “inactive”. For the compound `O=C(CSc1nc2ccccc2c(=O)n1CCCO)NC1CC1`, the Potency entry was “inactive”. The entry for `Cc1nonc1NC(=O)c1ccccc1Br` is “inactive”; for `O=C(NCc1ccc(F)cc1F)[C@@H]1CCCN1C(=O)[C@@H]1CCCN1C(=O)c1cccc(Cl)c1` it is “inactive”; for `Cc1ccnc(N2CCCC(C(=O)Nc3cc(F)ccc3C)C2)n1` (stereo not given) it is “inactive”. Regarding `COc1ccc(NC(=O)CS(=O)(=O)c2ccccc2)cc1`, the Potency result was “inactive”. Take `COc1cccc(/C=N/NC(=O)c2[nH]nc3c2CCc2ccccc2-3)c1O`: the Potency is 2.91 µM (active). Consider `COc1cccc(-c2cnc(C(O)c3ccccc3OC)[nH]2)c1` (stereo not given), for which the Potency result is “inactive”.

As for `CCCCn1c(SCC(=O)NCCc2ccc(OC)c(OC)c2)nc2c1c(=O)n(C)c(=O)n2C`, the Potency result was “inactive”.

For the compound `CCOC(=O)N1CCN(C(=O)c2cn(C)c3ccc(S(=O)(=O)N4CCCC4)cc3c2=O)CC1`, the Potency result was “inactive”. Consider `Cc1ccc(-c2nnc3ccc(SCC(N)=O)nn23)cc1`, for which the Potency entry was “inactive”. Turning to `COc1ccc(C(C(=O)NCc2ccccc2)n2c(=O)c(-c3ccccc3)nc3ccccc32)cc1` (stereo not given), the Potency is 16.4 µM (active). The result for `CCc1cc2c(=O)c(-c3nc4ccccc4n3C)c(CCCC(=O)O)oc2cc1OC(=O)C(C)(C)C` reads “inactive”; that for `CC1CCN(C(=O)COC(=O)c2cc(S(=O)(=O)N3CCOCC3)ccc2Cl)CC1`, “inactive”; that for `CCN1C(=NCC(C)C)N[C@@H](CCc2ccccc2)[C@H](C(=O)NCC(C)C)[C@H]1C`, 13 µM (active). On to `CCN(C(=O)COC(=O)c1c(C)nn(-c2ccccc2)c1Cl)c1c(N)n(Cc2ccccc2)c(=O)[nH]c1=O`, for which the Potency entry was “inactive”. Take `COc1ccc(NC(=O)CCCOc2ccc(C(C)=O)cc2)cc1S(=O)(=O)N1CCCCC1`: the Potency was 25.9 µM (active).

Turning to `CC(C)(C)c1ccc(NC(=O)COC(=O)CCc2nc3ccccc3c(=O)[nH]2)cc1`, the Potency entry was “inactive”. On to `CCC(C)(C(=O)Nc1ccccc1C)N(C(=O)CNC(C)=O)c1ccc(C)cc1` (stereo not given), for which the Potency entry is “inactive”. The result for `Cc1ccc(NS(=O)(=O)c2ccc(F)cc2)nc1` reads “inactive”; that for `O=S(=O)(NCCS(=O)(=O)N1CCN(c2ccccc2)CC1)c1ccc(Cl)cc1`, “inactive”; that for `CC1(Cc2ccccc2C#N)C(=O)Nc2ccc(-c3ccc4[nH]ccc4c3)cc21` (stereo not given), 4.11 µM (active). For `Cc1ccc(CNC(=O)C2(C(F)(F)F)C/C(=C\Cc3ccccc3)CCCO2)o1` (stereo not given), the Potency was 11.6 µM (active). In the case of `CCC(=O)NNc1cc(=O)c2c(=O)n(C)c(=O)n(C)c2[nH]1`, the Potency result is “inactive”. On to `COc1ccc(Nc2nc(Cl)nc(NCc3ccco3)n2)cc1`, for which the Potency result is “inactive”. With `COC(=O)CC1=NN(c2ccccc2)C(=O)C1`, the Potency entry is “inactive”. The result for `Cc1cc(NC(=O)CCC(=O)N(CC(=O)NC2CCCC2)c2ccc(F)cc2)no1` reads “inactive”. With `CCCNC(=O)c1ccc(Cl)c(Cl)c1`, the Potency result is “inactive”. As for `CCCCC(O)(CCCC)C(=O)NN(C(=O)CCl)c1ccccc1`, the Potency is 20.6 µM (active). As for `COc1ccc(/C=N/NC(=O)c2ccc3c(c2)OCCO3)c(OC)c1`, the Potency entry was “inactive”.

In the case of `COc1ccc(-n2c(SCC(=O)Nc3ccc(Cl)c(C)c3)nc3n[nH]c(C)c3c2=N)cc1`, the Potency is 9.2 µM (active). On to `COc1cc(C(=O)N2CCOCC2)cc(OC)c1OC`, for which the Potency entry was “inactive”. `COc1ccccc1CNC(=O)[C@@H]1CCCN1C(=O)[C@@H]1Cc2ccccc2CN1C(=O)OC(C)(C)C`: the Potency is 16.4 µM (active). For the compound `FC(F)(F)c1cccc(-c2cn[nH]c2C2CCCN(Cc3cccn3-c3ccccn3)C2)c1` (stereo not given), the Potency entry was “inactive”.

For the compound `Cn1c(SCC(=O)N2CCCCC2)nc2c(c1=O)SCC2`, the Potency entry was “inactive”. `CCc1nn(CCCN2CCN(c3cccc(Cl)c3)CC2)c(=O)n1CCOc1ccccc1`: the Potency is 15 µM (active) and 5.31 µM (active). With `COc1ccc(-c2noc(CN(C)S(=O)(=O)c3ccc(C)cc3)n2)cc1`, the Potency is 18.4 µM (active).

For `CCc1nc2ccc(C(=O)N(C)CCN(C)C)cn2c1N(CC)CCOC`, the Potency entry is “inactive”.

`Cc1nc2sccn2c(=O)c1S(=O)(=O)NCCc1ccccc1`: the Potency result is “inactive”. The entry for `Cc1cc2nc3c(=O)n(Cc4ccccc4)c(=O)[nH]c3nc2cc1N` is “inactive”. As to `COc1ccccc1CCNC(=O)CN1C(=O)NC2(CCCC2)C1=O`, the Potency result was “inactive”. Consider `O=C(CSCc1ccc([N+](=O)[O-])cc1)NCCSCc1ccccc1`, for which the Potency entry is “inactive”.

For `O=C(COC(=O)/C=C/c1cccc(Cl)c1)NCc1cccs1`, the Potency result is “inactive”. For `CCCOC(=O)c1[nH]c2c(c1C)C(=O)CC(c1cccs1)C2` (stereo not given), the Potency is 0.58 µM (active). With `CCOC(=O)c1cccc(NC(=O)CCn2nnc3ccccc32)c1`, the Potency entry is “inactive”. The entry for `O=C(Cn1cnc([N+](=O)[O-])n1)NCCc1ccccc1` is “inactive”; for `COc1ccc(NC(=O)COc2ccc(C(=O)OCC(=O)N(C)C3CCS(=O)(=O)C3)cc2OC)cc1` (stereo not given) it is “inactive”; for `COc1cc(NC(=O)c2cccnc2SC)cc(OC)c1` it is “inactive”. On to `O=C(Oc1ccc([N+](=O)[O-])cc1)c1ccc2ccccc2n1`, for which the Potency result is “inactive”. For `Cc1ccc(N(C(=O)C(F)(F)F)C(C(=O)NC2CCCCC2)c2ccncc2)cc1C` (stereo not given), the Potency was 18.4 µM (active).
